Several values for one entry are separate records, joined by “and”; a condition that tells them apart may be missing. Equal entries are not always repeated. Records with an inconclusive call do not appear. Where a call stands in place of a potency, no number is given. A number with no mark means an inactive call. Activity calls are given as the source filed them. Calls follow the shape of the dose curve; as a rule, active = well fitted cell-killing curve with a large enough effect; inconclusive = small, poorly fitted or top-dose-only effect; inactive = flat fitted curve, though single readings scatter.
Potency is read from the fitted curve at half-maximal effect.

The experiment in a line: qHTS of pediatric cancer cell lines to identify multiple opportunities for drug repurposing: Primary screen for DAOY cells (AID 1347090). Also: nearly all actives have a fitted effect of over 55% in size. The following applies: DAOY medulloblastoma viability, CellTiter-Glo luminescence, 48 h; series mostly up to 46 µM; activity change, negative = cytotoxic: at the top concentration. The source says:
Drug repurposing or repositioning has been offered as a strategy for drug development in oncology programs. This approach has special potential for childhood cancers and other rare or orphan diseases, where the expected return on new drug development has been a disincentive to pharmaceuticals.
In this project we exploit the poly-pharmacology of drugs to discover new indications via phenotypic screening of a panel of 19 well-characterized cell lines derived from solid tumors seen in children and adolescents. The goal is to identify approved drugs with previously unrecognized anticancer properties that has the potential to reveal new mechanisms and biological processes involved in carcinogenesis or drug resistance. We employed a titration-based paradigm (quantitative high-throughput screening or qHTS), where all compounds were tested at multiple concentrations for their effect on cell viability. Concentration-response curves (CRCs) were derived directly from the primary screen, and both potency and efficacy values were used to identify compounds with robust bioactivity profiles. We screened the NIH Chemical Genomics Center (NCGC) Pharmaceutical Collection (NPC) and Mechanism Interrogation Plate (MIPE) small molecule collections of approved and investigational compounds against these cell lines; and measured metabolically active cells after 48 hours of compound treatment as a proxy for cell viability.
Assay Submitter: Nathalia J. Martinez, National Center for Advancing Translational Sciences, National Institutes of Health, Rockville, MD, USA; email: natalia.martinez@nih.gov
[1] Shen, M et al. Quantitative high-throughput phenotypic screening of pediatric cancer cell lines identifies multiple opportunities for drug repurposing. Oncotarget 2017 Dec 19;9(4):4758-4772. PMID 29435139.
The cells were obtained from University of North Carolina (UNC), Pediatric Preclinical Testing Program (PPT), and Coriell Institute (CI).
qHTS cell viability assay:
Cells were assayed in growth media at a density of 500-1,000 cells/well. Five microliters of cells were dispensed into 1,536-well, white, solid-bottom, TC-treated plates (Greiner Bio One) using a multidrop dispenser and incubated at 37 degrees C, 5% CO2, under a humidified atmosphere for 5 hours. Twenty-three nanoliters of compounds and controls (neutral control DMSO or positive control bortezomib at final concentration of 2.3 µM) were subsequently transferred by Kalypsys pintool. For primary screens, the MIPE collection was tested at 11-point dilutions (final concentrations range from 0.78 nM to 46 µM) and the NPC collection at 8-point dilutions (final concentrations range from 0.59 nM to 46 µM). Compounds tested in follow-up screens were assayed at 11-point dilutions. Cells were incubated for 48 hours, followed by addition of 3 uL of CellTiter-Glo (Promega). After a 15 min incubation at room temperature, samples were analyzed for luminescence intensity using a ViewLux High-throughput CCD imager equipped with clear filters.
In the case of `Cn1nnc2c(C(N)=O)ncn2c1=O`, the Potency result is “inactive”. The same measure, in the same setting: with `COCCCOc1cc(C[C@@H](C[C@H](N)[C@@H](O)C[C@H](C(=O)NCC(C)(C)C(N)=O)C(C)C)C(C)C)ccc1OC` the entry was “inactive”; with `Nc1ccc(S(=O)(=O)Nc2ccccn2)cc1`, “inactive”. Same read-out and setting: with `CO[C@@]12[C@H](COC(N)=O)C3=C(C(=O)C(C)=C(N)C3=O)N1C[C@@H]1N[C@@H]12` the figure was 9.35 µM (active); with `C#CCN[C@@H]1CCc2ccccc21`, “inactive”. The same measure, in the same setting: with `CC(C)(C#N)c1cc(Cn2cncn2)cc(C(C)(C)C#N)c1` the entry was “inactive”; with `CN(C)CCc1c[nH]c2ccc(CS(=O)(=O)N3CCCC3)cc12`, “inactive”. As for `CCCCCCNC(=O)n1cc(F)c(=O)[nH]c1=O`, the Potency entry is “inactive”.

With `O=C(O)CSCC(=O)NC1CCSC1=O` (stereo not given), the Potency result is “inactive”. The same measure, in the same setting: with `CC1(C)[C@H](C(=O)O)N2C(=O)C[C@H]2S1(=O)=O` the entry was “inactive”. For `Nc1nc(N)c2nc(CNc3ccc(C(=O)NC(CCC(=O)O)C(=O)O)cc3)cnc2n1` (stereo not given), the “activity change, negative = cytotoxic” value is -36.3%. Consider `CC(=O)CC(c1ccccc1)c1c(O)c2ccccc2oc1=O` (stereo not given), for which the Potency entry was “inactive”. Same read-out and setting: with `COc1c(N2CCNC(C)C2)c(F)cc2c(=O)c(C(=O)O)cn(C3CC3)c12` (stereo not given) the entry was “inactive”. Take `CC(C)C1CCC(C(=O)N[C@H](Cc2ccccc2)C(=O)O)CC1` (stereo not given in full): the Potency entry was “inactive”.

In the case of `CC(N)C12CC3CC(CC(C3)C1)C2` (stereo not given), the Potency entry was “inactive”. Still for that read-out and setting: with `CS(=O)(=O)c1ccc([C@@H](O)[C@@H](CO)NC(=O)C(Cl)Cl)cc1` the entry was “inactive”. Consider `CNS(=O)(=O)CCc1ccc2[nH]cc(C3CCN(C)CC3)c2c1`, for which the “activity change, negative = cytotoxic” value was -17.7%. On the same count and under the same terms, then `CC1=CC(=O)c2ccccc2C1=O`, with -25%. On to `COc1ccc2cc3[n+](cc2c1OC)CCc1cc2c(cc1-3)OCO2`, for which the Potency is 6.68 µM (active) and 18.7 µM (active). Still for that read-out and setting: then `CC(C)OC(=O)OCOP(=O)(CO[C@H](C)Cn1cnc2c(N)ncnc21)OCOC(=O)OC(C)C`, with “inactive”. The same measure, in the same setting: then `OC(Cn1cncn1)(Cn1cncn1)c1ccc(F)cc1F`, with “inactive”; and `COc1cccc(N(C)C(=S)Oc2ccc3c(c2)CCCC3)n1`, with “inactive”. As for `CCC(=O)O[C@]1(C(=O)SCF)[C@H](C)C[C@H]2[C@@H]3C[C@H](F)C4=CC(=O)C=C[C@]4(C)[C@@]3(F)[C@@H](O)C[C@@]21C`, the “activity change, negative = cytotoxic” value was -24.6%.

Take `C[C@]12C=CC(=O)C=C1CC[C@@H]1[C@@H]2C(=O)C[C@@]2(C)[C@H]1CC[C@]2(O)C(=O)CO`: the Potency result is “inactive”. On the same count and under the same terms, with `O=S(=O)(O)CCS` the entry was “inactive”; with `CCn1cc(C(=O)O)c(=O)c2cc(F)c(N3CCN(C)CC3)cc21`, “inactive”. On the same count and under the same terms, then `CNNCc1ccc(C(=O)NC(C)C)cc1`, with “inactive”. The same measure, in the same setting: then `CO[C@@H]1[C@@H](OC(N)=O)[C@@H](O)[C@H](Oc2ccc3c(O)c(NC(=O)c4ccc(O)c(CC=C(C)C)c4)c(=O)oc3c2C)OC1(C)C`, with “inactive”; and `O=C(O)c1cccnc1`, with “inactive”. For `Cc1cccc(Nc2ccncc2S(=O)(=O)NC(=O)NC(C)C)c1`, the Potency result was “inactive”. The same measure, in the same setting: with `O=C(N[C@H](CO)[C@H](O)c1ccc([N+](=O)[O-])cc1)C(Cl)Cl` the entry was “inactive”. Regarding `COc1cnc(NS(=O)(=O)c2ccc(N)cc2)nc1`, the “activity change, negative = cytotoxic” value is 7.11%. For `COC(=O)Nc1nc2ccc(S(=O)c3ccccc3)cc2[nH]1` (stereo not given), the Potency is 841 nM (active) and 14.8 µM (active).

Consider `O=P(O)(O)C(O)(Cc1cccnc1)P(=O)(O)O`, for which the Potency entry was “inactive”. Consider `C[C@@H]1CN(c2c(F)c(N)c3c(=O)c(C(=O)O)cn(C4CC4)c3c2F)C[C@H](C)N1`, for which the Potency entry was “inactive”. Consider `CCn1cc(C(=O)O)c(=O)c2cc(F)c(N3CCNCC3)cc21`, for which the Potency entry is “inactive”. The same measure, in the same setting: with `CCOCC(O)COc1ccc(NC(=O)CC[S+](C)C)cc1` (stereo not given) the entry was “inactive”. In the case of `CCN1CCCC1CNC(=O)c1cc(S(N)(=O)=O)ccc1OC` (stereo not given), the “activity change, negative = cytotoxic” value is -1.37%.

As to `Cc1cccc(N(C)C(=S)Oc2ccc3ccccc3c2)c1`, the Potency entry was “inactive”. Turning to `NC(=O)c1ccc2[nH]ccc2c1`, the “activity change, negative = cytotoxic” value was -9.25%.

For the origin of these results see PubChem BioAssay (NCATS).
